Values joined by “and” are separate entries in the source; they are usually repeats but may differ in a detail not shown here. Equal values may be shown once. A number with no mark means an inactive call. Inconclusive results are not listed. Entries that show only a call come without a potency. Active and inactive are the calls of the source. Calls come from the whole dose curve; as a rule, active = well fitted curve in the direction sought with a large enough effect; inconclusive = small, poorly fitted or top-dose-only effect, or another doubt; inactive = no such curve, though single readings can be large; an effect the other way counts as inactive or inconclusive.
Tests used:
CP203 = assay: qHTS profiling for inhibitors of Plasmodium falciparum proliferation (AID 504749); note: nearly all actives have a fitted effect of over 60% in size; note: potency is the fitted concentration of half-maximal effect; conditions: P. falciparum in erythrocytes, SYBR Green DNA, 72 h; series mostly up to 12.8 µM
Summary of the method: (§1)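 Quantitative HTS: compounds pinned into medium, infected erythrocytes added (0.3% parasitemia, 2.5% hematocrit), 72 h culture at 37 C under 5% CO2. Saponin/Triton lysis with SYBR Green I, overnight RT, then fluorescence read.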

DFO2036 = assay: as above; conditions: P. falciparum in erythrocytes, SYBR Green DNA, 72 h; series mostly up to 12.8 µM
Summary of the method: as §1

[1] = biological target: DNA repair nuclease/redox regulator APEX1 (Homo sapiens) (UniProt P27695); assay: qHTS Validation Assay for Inhibitors of the Human Apurinic/apyrimidinic Endonuclease 1 (APE1) (AID 1705;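 note: TAMRA fluorescence gain over two minutes as APE1 cuts a quenched THF abasic duplex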)
Summary of the method: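 Endonuclease activity of human APE1 is followed as dequenching when the enzyme incises a tetrahydrofuran abasic site in a short duplex labelled 5'-TAMRA/3'-BHQ-2 (50 nM final), after 15 min enzyme–compound preincubation at room temperature.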

[2] = qHTS for differential inhibitors of proliferation of Plasmodium falciparum line 3D7 (AID 1876); note: potency is the fitted concentration of half-maximal effect
[3] = qHTS for differential inhibitors of proliferation of Plasmodium falciparum line Dd2 (AID 1882); conditions: Potency: Plasmodium falciparum Dd2 proliferation inhibition; note: nearly all actives have a fitted effect of over 65% in size
Summary of the method: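 SYBR Green DNA fluorescence (ex 485, em 535 nm) after overnight lysis quantifies parasite growth; compound exposure lasted 72 h at 37 C on infected red cells at 2.5% hematocrit, 0.3% parasitemia (final). Artemisinin 0.29 uM and vehicle wells define normalization.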

[4] = qHTS for differential inhibitors of proliferation of Plasmodium falciparum line HB3 (AID 1886); conditions: Potency: Plasmodium falciparum HB3 proliferation inhibition;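 note: parasites grown with compound for 72 h before SYBR Green readout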; note: potency is the fitted concentration of half-maximal effect
[5] = biological target: Ferritin light chain (Equus caballus) (UniProt P02791); assay: qHTS Validation Assay for Identification of Novel General Anesthetics (AID 2323)
Summary of the method: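 Apoferritin from horse spleen (10 uM) was mixed with 1-aminoanthracene at 50% saturation in PBS, then compounds were added. After 10 min at room temperature, fluorescence was read (ex 380 nm, em 535 nm) and normalized to free-probe and complex controls.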

[6] = Validation screen for small molecules that induce DNA re-replication in MCF 10A normal breast cells (AID 463097); note: nearly all actives have a fitted effect of over 60% in size
Summary of the method: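 DNA re-replication was detected as a rise in nuclei with elevated Hoechst fluorescence after a 48 hr compound exposure of MCF 10A cells at 37 C.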

[7] = Quantitative high throughput screen for delayed death inhibitors of the malarial parasite plastid, 48 hour incubation (AID 488752); note: nearly all actives have a fitted effect of over 65% in size
Summary of the method: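 First, compound was pinned into RPMI 1640 medium containing 0.5% Albumax. Next, reporter-parasite-infected erythrocytes were added to 2% hematocrit and 0.1% parasitemia. After 48 h at 37 C under 5% CO2, luciferase detection reagent was added and luminescence read.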

[8] = biological target: M-phase phosphoprotein 8 (Homo sapiens) (UniProt Q99549); assay: qHTS Validation Assay for Inhibitors for MPP8 Chromodomain Interactions with Methylated Histone Tails (AID 488949);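 note: AlphaScreen signal from MPP8 chromodomain bound to biotinylated H3K9me3 peptide; top concentration of the series differs between compounds; nearly all actives have a fitted effect of over 55% in size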
Summary of the method: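 Disruption of the preformed MPP8–trimethyl-H3K9 peptide complex (both 50 nM, 30 min, RT) is measured after 30 min compound exposure, using AlphaScreen proximity beads; aurintricarboxylic acid titration serves as plate control.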

[9] = biological target: Thyrotropin receptor (Homo sapiens) (UniProt P16473); assay: qHTS Assay for Antagonists of the Thyroid Stimulating Hormone Receptor (AID 488980)
Summary of the method: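 Cells expressing human TSHR (HEK293) are dispensed in HBSS/HEPES containing 70 uM RO 20-1724, compound is added, then TSH at EC80 (4 nM final). Antibody in lysis buffer follows, 30 minutes at room temperature before HTRF detection.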

[10] = biological target: Cytochrome P450 2D6 (Homo sapiens) (UniProt P10635); assay: qHTS Assay for Inhibitors and Substrates of Cytochrome P450 2D6 (AID 891); note: potency is the fitted concentration of half-maximal effect; nearly all actives have a fitted effect of over 60% in size
Summary of the method: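 Luminescent read-out of luciferin formed by 5 nM human CYP2D6 demethylating 30 uM Luciferin-ME EGE (Km level) over 60 min at room temperature after NADPH regeneration addition. Data normalized to full inhibition by 1.43 uM quinidine.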

[11] = biological target: Cytochrome P450 2C9 (Homo sapiens) (UniProt P11712); assay: qHTS Assay for Inhibitors and Substrates of Cytochrome P450 2C9 (AID 883); note: nearly all actives have a fitted effect of over 60% in size; note: potency is the fitted concentration of half-maximal effect
Summary of the method: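 CYP2C9 deoxyluciferin hydroxylation, 37C, 60 min with NADPH regeneration; 10nM enzyme, 100uM Luciferin-H (KM). Glo detection reagent stopped reaction; luminescence normalized to sulphaphenazole (57uM) full inhibition.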

[12] = biological target: Phospholipid hydroperoxide glutathione peroxidase GPX4 (Homo sapiens) (UniProt P36969); assay: Primary qHTS Assay for Inhibitors of Recombinant Selenoprotein Glutathione Peroxidase 4 (GPX4) (AID 1845192); conditions: outcome: dose series up to 50 µM unless noted; note: nearly all actives have a fitted effect of over 65% in size
Summary of the method: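 qHTS, GR-coupled: GPX4 200 nM + cpd 30 min RT → GSH 1 mM, NADPH 0.5 mM, GR 100 nM → CHP 0.5 mM start; fluor 340/450 at t0 and t15 min; no-enzyme wells as control.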

[13] = biological target: Cytochrome P450 3A4 (Homo sapiens) (UniProt P08684); assay: qHTS for inhibitors of CYP3A4 against the NCATS DSHEA and TCM libraries (AID 1919971);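 note: inhibition lowers luminescence from luciferin made by CYP3A4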
Summary of the method: (§2)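 Concentration-response screening with isoform-matched pro-luciferin substrates. The CYP reaction was initiated by NADPH regenerating solution and ran 30-45 min in darkness at room temperature.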

[14] = biological target: Cytochrome P450 2C19 (Homo sapiens) (UniProt P33261); assay: qHTS for inhibitors of CYP2C19 against the NCATS DSHEA and TCM libraries (AID 1919974);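 note: luminescence from luciferin released by CYP2C19 oxidation of a pro-luciferin substrate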; note: potency is the fitted concentration of half-maximal effect
Summary of the method: as §2

[15] = biological target: Nuclear receptor subfamily 1 group I member 2 (Homo sapiens) (UniProt O75469); assay: Dual reporter qHTS for agonist of Pregnane X Receptor (hPXR) against the NCATS DSHEA and TCM libraries: Luminescence readout (AID 1920059)
Summary of the method: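 hPXR-LucHepG2 cells in phenol red-free DMEM with 5% charcoal-stripped FBS, 2000 cells/well, attached 5 h, then exposed 24 h at 37C to compounds; rifampicin as positive agonist control (2.8 nM–92 uM). Luciferase luminescence read.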

[16] = biological target: Glutathione peroxidase 1 (Homo sapiens) (UniProt P07203); assay: Primary qHTS Assay for Inhibitors of Recombinant Selenoprotein Glutathione Peroxidase 1 (GPX1) (AID 1845191); conditions: outcome: dose series up to 48.8 µM unless noted; note: nearly all actives have a fitted effect of over 65% in size
Summary of the method: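 GPX1 10 nM, GR 100 nM, GSH 1 mM, NADPH 0.5 mM, CHP 0.5 mM (final). 30-min cpd preincubation, RT. Ex340/Em450 read t=0, t=15 min.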

[17] = Viability counterscreen for agonist of constitutive androstane receptor (CAR) against the NCATS DSHEA and TCM libraries (AID 1794838)
Summary of the method: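 In agonist mode, PK11195 is added at 0.75 uM final to HepG2-CYP2B6-hCAR cells dosed with test substances. Cultures incubate 24 h at 37C before a protease-based fluorogenic viability readout.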

[18] = biological target: Nuclear receptor subfamily 1 group I member 3 (Homo sapiens) (UniProt Q14994); assay: Primary qHTS for agonist of constitutive androstane receptor (CAR) against the NCATS DSHEA and TCM libraries (AID 1794839);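 note: HepG2 cells expressing human CAR with a CYP2B6 reporter plus PK11195 antagonist; luciferase reporter luminescence read with ONE-Glo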
Summary of the method: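 Cells stably carrying hCAR and a CYP2B6 reporter (HepG2 background) are seeded and allowed 5 h to adhere. Substances at multiple concentrations are added alongside 0.75 µM PK11195, and luciferase signal is measured after 24 h.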

Sequence of Thyrotropin receptor (Homo sapiens) (P16473 whole entry, looked up): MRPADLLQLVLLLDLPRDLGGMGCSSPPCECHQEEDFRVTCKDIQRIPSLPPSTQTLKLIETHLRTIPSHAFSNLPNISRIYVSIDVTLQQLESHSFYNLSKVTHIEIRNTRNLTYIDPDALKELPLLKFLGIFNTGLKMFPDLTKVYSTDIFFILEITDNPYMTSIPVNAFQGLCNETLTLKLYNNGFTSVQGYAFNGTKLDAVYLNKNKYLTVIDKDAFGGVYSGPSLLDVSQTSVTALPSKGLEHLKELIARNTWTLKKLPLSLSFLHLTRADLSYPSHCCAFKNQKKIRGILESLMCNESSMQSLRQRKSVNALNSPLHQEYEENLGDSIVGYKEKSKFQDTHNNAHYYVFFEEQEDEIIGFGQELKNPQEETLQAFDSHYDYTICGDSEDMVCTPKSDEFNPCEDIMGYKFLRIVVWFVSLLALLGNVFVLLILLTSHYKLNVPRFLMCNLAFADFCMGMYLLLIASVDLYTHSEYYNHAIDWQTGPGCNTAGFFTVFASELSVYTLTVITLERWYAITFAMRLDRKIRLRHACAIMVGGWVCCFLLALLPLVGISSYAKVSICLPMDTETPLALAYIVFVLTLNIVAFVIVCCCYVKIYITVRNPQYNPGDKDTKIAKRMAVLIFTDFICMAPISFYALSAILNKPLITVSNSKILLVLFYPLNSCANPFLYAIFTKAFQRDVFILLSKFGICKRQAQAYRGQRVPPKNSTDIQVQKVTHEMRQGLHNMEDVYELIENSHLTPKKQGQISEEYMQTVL
Sequence of Cytochrome P450 2C19 (Homo sapiens) (P33261 whole entry, looked up): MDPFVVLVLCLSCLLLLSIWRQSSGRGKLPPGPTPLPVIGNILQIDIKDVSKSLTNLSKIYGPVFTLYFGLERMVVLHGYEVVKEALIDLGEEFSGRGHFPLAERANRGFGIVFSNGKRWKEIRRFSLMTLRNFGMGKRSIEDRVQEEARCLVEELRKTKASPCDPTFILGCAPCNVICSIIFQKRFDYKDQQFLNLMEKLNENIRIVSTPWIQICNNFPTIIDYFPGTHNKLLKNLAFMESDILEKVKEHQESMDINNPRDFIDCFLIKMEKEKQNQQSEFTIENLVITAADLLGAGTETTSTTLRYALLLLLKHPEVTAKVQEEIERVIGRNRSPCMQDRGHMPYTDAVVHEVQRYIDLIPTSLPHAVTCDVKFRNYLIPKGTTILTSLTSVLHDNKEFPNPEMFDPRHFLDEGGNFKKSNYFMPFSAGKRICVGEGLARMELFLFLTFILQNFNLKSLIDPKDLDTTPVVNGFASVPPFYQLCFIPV
Sequence of Cytochrome P450 3A4 (Homo sapiens) (P08684 whole entry, looked up, canonical isoform): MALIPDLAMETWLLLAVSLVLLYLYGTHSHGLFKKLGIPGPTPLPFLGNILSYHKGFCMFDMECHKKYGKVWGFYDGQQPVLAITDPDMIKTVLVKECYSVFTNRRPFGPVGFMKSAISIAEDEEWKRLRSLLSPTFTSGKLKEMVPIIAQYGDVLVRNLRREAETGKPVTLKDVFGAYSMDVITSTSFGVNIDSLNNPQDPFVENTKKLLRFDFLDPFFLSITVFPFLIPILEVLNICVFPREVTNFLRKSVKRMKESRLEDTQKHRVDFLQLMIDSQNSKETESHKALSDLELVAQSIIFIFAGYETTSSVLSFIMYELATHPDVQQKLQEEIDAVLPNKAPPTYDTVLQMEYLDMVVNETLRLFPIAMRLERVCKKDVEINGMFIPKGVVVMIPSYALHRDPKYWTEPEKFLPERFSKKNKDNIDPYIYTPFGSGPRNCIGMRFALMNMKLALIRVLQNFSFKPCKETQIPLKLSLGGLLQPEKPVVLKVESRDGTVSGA
Sequence of Cytochrome P450 2D6 (Homo sapiens) (P10635 whole entry, looked up): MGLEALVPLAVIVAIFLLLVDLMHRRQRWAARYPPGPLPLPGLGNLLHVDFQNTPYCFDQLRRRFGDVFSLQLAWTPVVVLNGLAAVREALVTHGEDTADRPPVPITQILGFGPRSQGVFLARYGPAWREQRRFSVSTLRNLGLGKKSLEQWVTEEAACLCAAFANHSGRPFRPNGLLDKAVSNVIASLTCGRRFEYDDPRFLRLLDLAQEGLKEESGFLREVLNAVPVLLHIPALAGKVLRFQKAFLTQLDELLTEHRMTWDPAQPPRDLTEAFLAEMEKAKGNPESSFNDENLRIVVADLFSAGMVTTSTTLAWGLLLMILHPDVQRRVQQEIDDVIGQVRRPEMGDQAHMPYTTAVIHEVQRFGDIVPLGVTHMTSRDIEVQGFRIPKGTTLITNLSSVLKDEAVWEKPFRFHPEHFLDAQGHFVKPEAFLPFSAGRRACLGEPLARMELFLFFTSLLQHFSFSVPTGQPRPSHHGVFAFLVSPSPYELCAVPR
Sequence of M-phase phosphoprotein 8 (Homo sapiens) (Q99549 whole entry, looked up): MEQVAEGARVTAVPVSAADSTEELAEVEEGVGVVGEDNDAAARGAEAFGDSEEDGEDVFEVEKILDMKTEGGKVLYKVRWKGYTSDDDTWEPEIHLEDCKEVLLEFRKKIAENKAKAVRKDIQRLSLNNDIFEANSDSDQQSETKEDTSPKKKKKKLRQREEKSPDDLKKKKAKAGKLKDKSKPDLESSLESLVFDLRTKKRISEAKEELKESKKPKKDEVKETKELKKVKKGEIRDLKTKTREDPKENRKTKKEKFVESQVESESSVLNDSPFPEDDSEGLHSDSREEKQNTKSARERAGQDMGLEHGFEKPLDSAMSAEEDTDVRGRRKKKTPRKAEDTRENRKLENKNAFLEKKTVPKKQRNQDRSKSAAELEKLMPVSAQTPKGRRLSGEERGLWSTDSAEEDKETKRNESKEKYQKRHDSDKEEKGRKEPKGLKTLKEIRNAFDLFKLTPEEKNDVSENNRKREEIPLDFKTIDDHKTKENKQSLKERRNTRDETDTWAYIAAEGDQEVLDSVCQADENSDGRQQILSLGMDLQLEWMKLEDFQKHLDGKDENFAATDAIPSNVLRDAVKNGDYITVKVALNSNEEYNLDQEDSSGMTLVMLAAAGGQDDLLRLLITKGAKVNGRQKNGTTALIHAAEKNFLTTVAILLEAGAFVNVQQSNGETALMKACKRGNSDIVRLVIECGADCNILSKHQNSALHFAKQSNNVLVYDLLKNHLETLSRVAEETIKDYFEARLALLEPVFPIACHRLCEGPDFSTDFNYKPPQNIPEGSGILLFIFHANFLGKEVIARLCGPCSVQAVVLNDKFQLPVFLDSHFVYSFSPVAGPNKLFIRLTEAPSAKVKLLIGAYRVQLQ
Sequence of Nuclear receptor subfamily 1 group I member 3 (Homo sapiens) (Q14994 whole entry, looked up): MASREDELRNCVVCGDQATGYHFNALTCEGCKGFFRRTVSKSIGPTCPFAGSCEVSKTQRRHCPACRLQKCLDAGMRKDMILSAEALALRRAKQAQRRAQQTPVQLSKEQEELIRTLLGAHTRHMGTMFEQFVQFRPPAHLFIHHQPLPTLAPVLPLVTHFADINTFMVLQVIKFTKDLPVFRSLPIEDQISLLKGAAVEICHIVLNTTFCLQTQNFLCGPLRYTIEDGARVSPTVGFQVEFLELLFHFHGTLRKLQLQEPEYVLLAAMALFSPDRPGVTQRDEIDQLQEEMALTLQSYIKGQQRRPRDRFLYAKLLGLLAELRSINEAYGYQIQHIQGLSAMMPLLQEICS
Sequence of Glutathione peroxidase 1 (Homo sapiens) (P07203 whole entry, looked up): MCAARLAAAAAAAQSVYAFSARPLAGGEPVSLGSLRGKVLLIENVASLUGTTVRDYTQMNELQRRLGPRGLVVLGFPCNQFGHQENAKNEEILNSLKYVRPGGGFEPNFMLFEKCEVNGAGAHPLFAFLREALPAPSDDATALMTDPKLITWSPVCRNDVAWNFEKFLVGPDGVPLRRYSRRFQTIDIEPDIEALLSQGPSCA
Sequence of Phospholipid hydroperoxide glutathione peroxidase GPX4 (Homo sapiens) (P36969 whole entry, looked up): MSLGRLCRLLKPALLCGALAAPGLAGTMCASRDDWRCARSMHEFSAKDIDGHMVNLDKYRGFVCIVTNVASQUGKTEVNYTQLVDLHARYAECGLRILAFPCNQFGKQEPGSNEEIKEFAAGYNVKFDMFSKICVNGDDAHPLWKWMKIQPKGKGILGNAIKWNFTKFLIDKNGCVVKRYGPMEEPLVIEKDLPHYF
Sequence of Nuclear receptor subfamily 1 group I member 2 (Homo sapiens) (O75469 whole entry, looked up): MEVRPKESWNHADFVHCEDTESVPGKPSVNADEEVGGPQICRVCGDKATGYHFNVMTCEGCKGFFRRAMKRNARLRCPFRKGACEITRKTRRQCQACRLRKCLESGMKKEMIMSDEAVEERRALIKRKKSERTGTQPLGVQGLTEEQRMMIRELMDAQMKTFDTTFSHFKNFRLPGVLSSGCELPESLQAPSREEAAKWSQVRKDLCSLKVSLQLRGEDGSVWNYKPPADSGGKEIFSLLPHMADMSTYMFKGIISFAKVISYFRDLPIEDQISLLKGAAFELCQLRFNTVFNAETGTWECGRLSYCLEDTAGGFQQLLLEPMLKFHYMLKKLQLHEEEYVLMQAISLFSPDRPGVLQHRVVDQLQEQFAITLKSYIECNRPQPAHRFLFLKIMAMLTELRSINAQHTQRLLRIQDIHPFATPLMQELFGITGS
Sequence of DNA repair nuclease/redox regulator APEX1 (Homo sapiens) (P27695 whole entry, looked up): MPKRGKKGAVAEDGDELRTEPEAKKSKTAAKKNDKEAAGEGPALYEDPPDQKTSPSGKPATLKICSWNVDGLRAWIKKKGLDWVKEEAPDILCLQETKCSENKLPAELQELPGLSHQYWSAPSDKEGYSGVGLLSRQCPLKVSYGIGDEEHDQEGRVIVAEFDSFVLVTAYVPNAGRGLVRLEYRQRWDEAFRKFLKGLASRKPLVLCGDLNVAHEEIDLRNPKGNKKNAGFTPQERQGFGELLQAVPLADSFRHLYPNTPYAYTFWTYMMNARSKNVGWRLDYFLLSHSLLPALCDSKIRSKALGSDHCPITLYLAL
Sequence of Ferritin light chain (Equus caballus) (P02791 2-175 limits assumed): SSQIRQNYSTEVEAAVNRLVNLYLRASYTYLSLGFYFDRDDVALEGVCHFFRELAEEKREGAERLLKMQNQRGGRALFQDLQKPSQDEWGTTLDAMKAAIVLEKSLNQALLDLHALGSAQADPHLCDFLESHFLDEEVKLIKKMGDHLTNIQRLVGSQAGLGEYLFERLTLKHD

Compound: Cc1cc(/C=C\c2ccc3cc(N(C)C)ccc3[n+]2C)c(C)n1-c1ccccc1
- Potency (CP203): 2.28 µM (active)
- Potency (DFO2036): 1.78 µM (active)

Compound: CNC(=O)[C@H]1O[C@@H](n2cnc3c(N)ncnc32)[C@H](O)[C@H]1O
- outcome [1]: inactive
- Potency [2]: inactive
- Potency [3]: inactive
- Potency [4]: inactive
- outcome [5]: inactive
- outcome [6]: inactive
- Potency [7]: inactive
- Potency [8]: inactive
- outcome [9]: inactive

Compound: Nc1ncnc2c1nc(Br)n2C1O[C@H]2COP(=O)(O)O[C@@H]2C1O (stereo partly drawn)
- outcome [1]: inactive
- Potency [4]: 6.31 µM (active)
- outcome [5]: inactive
- outcome [6]: inactive
- Potency [7]: inactive
- outcome [9]: inactive

Compound: C[C@@H](Oc1ccc(Oc2cnc3ccc(Cl)cc3n2)cc1)C(=O)O
- Potency [2]: inactive
- Potency [3]: inactive
- Potency [4]: inactive
- Potency [7]: inactive
- Potency [8]: inactive
- outcome [9]: inactive

Compound: COc1ccc2c(c1OC)C(=O)OC2C1c2c(cc3c(c2OC)OCO3)CCN1C (stereo not drawn)
- outcome [1]: inactive
- Potency [2]: 12.6 µM (active)
- Potency [3]: inactive
- outcome [5]: inactive
- outcome [6]: inactive
- Potency [8]: inactive
- outcome [9]: inactive

Compound: CN(C)CCCO[C@H]1C([C@H](O)CO)O[C@@H]2OC(C)(C)O[C@@H]21 (stereo partly drawn)
- outcome [1]: inactive
- Potency [2]: inactive
- Potency [3]: inactive
- Potency [4]: inactive
- outcome [5]: inactive
- outcome [6]: inactive
- Potency [7]: inactive
- Potency [8]: inactive

Compound: CN(C)Cc1ccccc1-c1cc(NCc2cccs2)ncn1
- Potency [10]: 2 µM (active)

Compound: COc1ccccc1-c1nccc(NCc2ccccc2)n1
- Potency [10]: 3.98 µM (active)

Compound: COc1ccccc1CNc1ncnc2ccc(-c3ccccc3OC)cc12
- Potency [11]: 0.794 µM (active)

Compound: Cc1ccccc1-c1nc(N2CCOCC2)c2ccccc2n1
- activity change, negative = inhibition [11]: 14.3% [at 2.29 µM]

Compound: COc1cccc(Cn2c(=O)c(-c3cc(F)cc(F)c3)nc3cnc(N4CCNCC4)nc32)c1
- Potency [11]: 7.94 µM (active)

Compound: CN1CCN(c2ncncc2-c2ccc(N(C)C)cc2)CC1
- activity change, negative = inhibition [11]: 36.5% [at 2.29 µM]

Compound: COc1cccc(-c2ccc3ncnc(NCCc4c[nH]c5ccc(OC)cc45)c3c2)c1
- Potency [11]: 0.398 µM (active)
- Potency [10]: 2.51 µM (active)

Compound: O=C(Cc1cccs1)NC1C(=O)N2C(C(=O)[O-])=C(C[n+]3ccccc3)CSC12 (stereo not drawn)
- outcome [12]: inactive
- Potency (CP203): inactive
- Potency (DFO2036): inactive

Compound: NC(Cc1c[nH]c2ccccc12)C(=O)O (stereo not drawn)
- outcome [13]: inactive
- Potency [14]: 3.16 µM (active)
- outcome [15]: inactive

Compound: COc1cc2c(cc1OC)C1Cc3ccc(OC)c(OC)c3CN1CC2 (stereo not drawn)
- outcome [16]: inactive

Compound: COc1ccc2ccc(=O)oc2c1
- outcome [17]: inactive
- outcome [18]: inactive
- outcome [13]: inactive
- Potency [14]: inactive
- outcome [15]: inactive

Compound: CC1(C)SC2C(NC(=O)Cc3ccccc3)C(=O)N2C1C(=O)O (stereo not drawn)
- outcome [16]: inactive
- outcome [12]: inactive

Compound: C=C[C@](C)(O)CCC=C(C)C
- outcome [17]: inactive
- outcome [18]: inactive
- Potency [14]: 3.55 µM (active)

Compound: O=c1ccc2ccc(O)cc2o1
- outcome [18]: inactive
- outcome [15]: inactive

Compound: C=C(C)[C@H]1CC=C(C)C(=O)C1
- outcome [17]: inactive
- outcome [18]: inactive
- outcome [13]: inactive
- Potency [14]: inactive
- outcome [15]: inactive

Compound: CC(C)N1CCN(c2ccc(OC[C@@H]3CO[C@@](Cn4cncn4)(c4ccc(Cl)cc4Cl)O3)cc2)CC1
- outcome [16]: inactive
- outcome [12]: inactive
- Potency (CP203): inactive
- Potency (DFO2036): inactive

Compound: CC12CC[C@@H]3c4ccc(OS(=O)(=O)O)cc4CC[C@H]3C1CCC2=O (stereo partly drawn)
- outcome [16]: inactive
- outcome [12]: inactive

Compound: COC(=O)C1=CO[C@@H](C)[C@H]2CN3CCc4c([nH]c5ccccc45)[C@@H]3C[C@H]12
- Potency [10]: 2 nM (active) and 7.9 nM (active)
- outcome [17]: inactive

Compound: O=C(/C=C/c1ccc(O)c(O)c1)OC(Cc1ccc(O)c(O)c1)C(=O)O (stereo not drawn)
- outcome [17]: inactive
- outcome [18]: inactive
- outcome [13]: inactive
- Potency [14]: 3.55 µM (active)
- outcome [15]: inactive

Source: PubChem BioAssay (NCATS)
